{"source": "the supplement of paper PMC3334620", "note": "The full ranking holds about 33,000 sequences; the median of “E-score (-0.5 to 0.5)” is about -0.056, and the highest 2% start at about 0.38. The entries come from a sample that favours the highest values as a whole."}
{"target": "Stb4 (UniProt P50104)", "sequence (P50104 whole entry, the tested form may be a part)": "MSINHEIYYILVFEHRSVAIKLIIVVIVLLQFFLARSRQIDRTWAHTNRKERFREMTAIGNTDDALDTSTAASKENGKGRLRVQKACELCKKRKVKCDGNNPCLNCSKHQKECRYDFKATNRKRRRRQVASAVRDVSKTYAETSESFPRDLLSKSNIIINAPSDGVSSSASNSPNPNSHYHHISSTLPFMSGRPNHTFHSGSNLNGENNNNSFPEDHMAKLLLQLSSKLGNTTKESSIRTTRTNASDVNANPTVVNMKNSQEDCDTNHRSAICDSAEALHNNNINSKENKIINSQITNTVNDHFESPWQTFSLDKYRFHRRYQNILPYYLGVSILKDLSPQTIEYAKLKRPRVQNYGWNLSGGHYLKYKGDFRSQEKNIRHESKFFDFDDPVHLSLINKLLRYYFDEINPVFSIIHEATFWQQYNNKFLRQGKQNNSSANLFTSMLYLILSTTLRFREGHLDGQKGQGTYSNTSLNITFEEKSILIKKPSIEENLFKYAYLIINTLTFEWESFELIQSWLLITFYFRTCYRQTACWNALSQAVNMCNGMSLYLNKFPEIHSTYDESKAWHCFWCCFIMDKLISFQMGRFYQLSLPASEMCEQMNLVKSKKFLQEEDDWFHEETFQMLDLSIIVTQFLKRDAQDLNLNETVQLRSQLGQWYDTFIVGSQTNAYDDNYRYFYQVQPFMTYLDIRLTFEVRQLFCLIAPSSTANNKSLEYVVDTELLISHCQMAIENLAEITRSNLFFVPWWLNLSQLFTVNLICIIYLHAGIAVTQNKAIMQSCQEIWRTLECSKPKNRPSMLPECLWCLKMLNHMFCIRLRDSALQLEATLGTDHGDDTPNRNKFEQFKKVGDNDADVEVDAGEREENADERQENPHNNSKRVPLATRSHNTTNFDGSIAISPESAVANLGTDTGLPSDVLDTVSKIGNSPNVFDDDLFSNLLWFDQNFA", "assay": "PBM E-score (8-mer binding enrichment) (E-score (-0.5 to 0.5)); higher = stronger / more preferred TF binding", "conditions": "protein concentration: 200 nM; construct: GST-DNA-binding domain", "procedure": "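Universal 'all 10-mer' protein binding microarrays (Agilent AMADID 015681) probed with GST-tagged S. cerevisiae TFs (full-length or DBD) made by in vitro transcription/translation (PURExpress), about 100-200 nM. Bound TF was detected with fluorescent anti-GST. Each ungapped 8-mer (which stands for itself and its reverse complement) is scored by the PBM enrichment score (E-score), a modified Wilcoxon-Mann-Whitney statistic from -0.5 to +0.5, computed with the Universal PBM Analysis Suite. Scale: above 0.35 generally sequence-specific binding.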"}
{"sequence": "CCGAGACC", "PBM E-score": 0.431}
{"sequence": "ACGGATAA", "PBM E-score": 0.416}
{"sequence": "ACTATACG", "PBM E-score": 0.00583}
{"sequence": "GATTCGGA", "PBM E-score": 0.43}
{"sequence": "CCTCGGGA", "PBM E-score": 0.444}
{"sequence": "GCAGGCCC", "PBM E-score": -0.0954}
{"sequence": "CACGGAGC", "PBM E-score": 0.174}
{"sequence": "GTAGTTCA", "PBM E-score": 0.0756}
{"sequence": "TTAGACAA", "PBM E-score": -0.0136}
{"sequence": "CCGAGCGC", "PBM E-score": 0.44}
{"sequence": "CAATCGGA", "PBM E-score": 0.374}
{"sequence": "AAGCCGAT", "PBM E-score": 0.299}
{"sequence": "AGACCTTG", "PBM E-score": -0.312}
{"sequence": "CACCCTAA", "PBM E-score": -0.201}
{"sequence": "GGTCCGGA", "PBM E-score": 0.34}
{"sequence": "ACCAGCCA", "PBM E-score": -0.0271}
{"sequence": "CAATTCTA", "PBM E-score": -0.196}
{"sequence": "AGCTTCGC", "PBM E-score": -0.276}
{"sequence": "AACGATAT", "PBM E-score": -0.0769}
{"sequence": "AACCAAGA", "PBM E-score": -0.0962}
{"sequence": "CGTAGGGC", "PBM E-score": -0.195}
{"sequence": "GCGTTCCA", "PBM E-score": -0.104}
{"sequence": "CCCGAGCG", "PBM E-score": 0.43}
{"sequence": "GTCGAGAC", "PBM E-score": 0.0445}
{"sequence": "GACCACGA", "PBM E-score": -0.259}
{"sequence": "CGGTCGTA", "PBM E-score": 0.128}
{"sequence": "CGGGTAAA", "PBM E-score": 0.424}
{"sequence": "AGTAGATA", "PBM E-score": -0.0337}
{"sequence": "CCGGGGAC", "PBM E-score": 0.157}
{"sequence": "GTCCTGAA", "PBM E-score": -0.197}
{"sequence": "AAGAAATA", "PBM E-score": -0.0625}
{"sequence": "AATCGGCA", "PBM E-score": 0.32}
{"sequence": "TGGAACCA", "PBM E-score": 0.0635}
{"sequence": "CAAGCGAA", "PBM E-score": -0.201}
{"sequence": "GGACCCGA", "PBM E-score": 0.386}
{"sequence": "CTCGGATA", "PBM E-score": 0.49}
{"sequence": "TCGGCAAA", "PBM E-score": 0.41}
{"sequence": "TGCTAAAA", "PBM E-score": -0.205}
{"sequence": "CCCGAGCA", "PBM E-score": 0.405}
{"sequence": "AGCCTAGG", "PBM E-score": -0.0301}
{"sequence": "TGCGAAAA", "PBM E-score": -0.0153}
{"sequence": "TCGAAGAA", "PBM E-score": -0.122}
{"sequence": "TCAGCCCA", "PBM E-score": -0.11}
{"sequence": "CCCTTGAG", "PBM E-score": -0.134}
{"sequence": "CCTCCGGC", "PBM E-score": 0.295}
{"sequence": "GTCAGAAA", "PBM E-score": -0.203}
{"sequence": "TCGGCCGA", "PBM E-score": 0.419}
{"sequence": "ATGCGGAG", "PBM E-score": 0.0793}
{"sequence": "CCGAGGGC", "PBM E-score": 0.431}
{"sequence": "GATCCGCC", "PBM E-score": 0.273}
{"sequence": "ACTCGTAA", "PBM E-score": 0.0295}
{"sequence": "GTTACCGA", "PBM E-score": 0.366}
{"sequence": "AAATCATG", "PBM E-score": -0.27}
{"sequence": "CTACCCGA", "PBM E-score": 0.464}
{"sequence": "AAGCCGGA", "PBM E-score": 0.355}
{"sequence": "CCCTTACA", "PBM E-score": -0.0902}
{"sequence": "AACCGATC", "PBM E-score": 0.253}
{"sequence": "AGGAAACA", "PBM E-score": -0.0661}
{"sequence": "CGGAACGC", "PBM E-score": 0.407}
{"sequence": "ACTCGGAG", "PBM E-score": 0.362}
{"sequence": "AGGCTCGG", "PBM E-score": 0.432}
{"sequence": "TCCGGACA", "PBM E-score": 0.322}
{"sequence": "CGGATCGA", "PBM E-score": 0.404}
{"sequence": "GCTCCGAA", "PBM E-score": 0.4}
{"sequence": "CCAATATC", "PBM E-score": 0.137}
{"sequence": "GCTACCCC", "PBM E-score": -0.0436}
{"sequence": "CTCCGGAG", "PBM E-score": 0.304}
{"sequence": "CCGAGCAA", "PBM E-score": 0.406}
{"sequence": "TGATTGCA", "PBM E-score": -0.0923}
{"sequence": "TCACCCAA", "PBM E-score": -0.112}
{"sequence": "CAATAGGG", "PBM E-score": -0.163}
{"sequence": "TGGAATAA", "PBM E-score": 0.072}
{"sequence": "CCGGCATC", "PBM E-score": 0.28}
{"sequence": "GAGTCGGA", "PBM E-score": 0.387}
{"sequence": "GACGAGGC", "PBM E-score": -0.0506}
{"sequence": "CAGTTCCG", "PBM E-score": 0.364}
{"sequence": "CACCCGGG", "PBM E-score": 0.323}
{"sequence": "ACCCGGAA", "PBM E-score": 0.433}
{"sequence": "CCCGAATA", "PBM E-score": 0.397}
{"sequence": "TACCCCGA", "PBM E-score": 0.342}
{"sequence": "TCGGGTAA", "PBM E-score": 0.464}
{"sequence": "ACCCGAAA", "PBM E-score": 0.435}
{"sequence": "CCTTAGTC", "PBM E-score": -0.155}
{"sequence": "GGCAGTGA", "PBM E-score": 0.0105}
{"sequence": "ACCGGCAA", "PBM E-score": 0.229}
{"sequence": "ATCGAACC", "PBM E-score": 0.089}
{"sequence": "ACTACCCA", "PBM E-score": -0.261}
{"sequence": "CATCCGGG", "PBM E-score": 0.397}
{"sequence": "CGTGGGGC", "PBM E-score": -0.121}
{"sequence": "CATCGGCG", "PBM E-score": 0.165}
{"sequence": "GCGGGAGA", "PBM E-score": 0.227}
{"sequence": "ACTCCAAA", "PBM E-score": -0.0951}
{"sequence": "ACGACGTC", "PBM E-score": -0.148}
{"sequence": "ACTTCGAA", "PBM E-score": -0.167}
{"sequence": "TATTCGCA", "PBM E-score": -0.147}
{"sequence": "AAGCAGCT", "PBM E-score": -0.0723}
{"sequence": "ATGTTCGA", "PBM E-score": -0.112}
{"sequence": "TCTGACCA", "PBM E-score": -0.24}
{"sequence": "CACGGCTA", "PBM E-score": 0.299}
{"sequence": "TATTCCAA", "PBM E-score": -0.113}
{"sequence": "TACGAACA", "PBM E-score": -0.191}
{"sequence": "TACGGAGA", "PBM E-score": 0.0409}
{"sequence": "ATAACCGC", "PBM E-score": 0.0841}
{"sequence": "CCCTATGC", "PBM E-score": -0.0929}
{"sequence": "AACCGAAT", "PBM E-score": 0.325}
{"sequence": "AAAAGAGC", "PBM E-score": -0.189}
{"sequence": "AGAGCCTG", "PBM E-score": -0.237}
{"sequence": "AGATCAGC", "PBM E-score": 0.0618}
{"sequence": "CAATTGGA", "PBM E-score": -0.112}
{"sequence": "CCGAAAAC", "PBM E-score": 0.41}
{"sequence": "AATCCGAC", "PBM E-score": 0.346}
{"sequence": "TAGGAAGA", "PBM E-score": -0.21}
{"sequence": "ATGGTTTA", "PBM E-score": 0.193}
{"sequence": "ATTCGGGC", "PBM E-score": 0.301}
{"sequence": "CTAAAATC", "PBM E-score": -0.12}
{"sequence": "AATGTCCC", "PBM E-score": 0.169}
{"sequence": "CCCGCAGG", "PBM E-score": 0.115}
{"sequence": "TGTCGGAA", "PBM E-score": 0.416}
{"sequence": "GACCCCGA", "PBM E-score": 0.288}
{"sequence": "CGACCCTA", "PBM E-score": 0.0884}
{"sequence": "ATCTCCGC", "PBM E-score": 0.151}
{"sequence": "AGGGGAAT", "PBM E-score": 0.0637}
{"sequence": "AACTTCCG", "PBM E-score": 0.451}
{"sequence": "CTGGAAAA", "PBM E-score": -0.00258}
{"sequence": "AAGCTCGC", "PBM E-score": -0.0388}
{"sequence": "ACCTCGTA", "PBM E-score": 0.0536}
{"sequence": "AAACTGTG", "PBM E-score": -0.12}
{"sequence": "CACTCGTA", "PBM E-score": -0.292}
{"sequence": "CTCACTTC", "PBM E-score": -0.141}
{"sequence": "AGTCGCAT", "PBM E-score": -0.137}
{"sequence": "GATTCAGA", "PBM E-score": -0.121}
{"sequence": "TCCGAAAA", "PBM E-score": 0.441}
{"sequence": "GATTGAGA", "PBM E-score": -0.0336}
{"sequence": "AGTAAGCG", "PBM E-score": -0.0174}
{"sequence": "CGGTCGGA", "PBM E-score": 0.388}
{"sequence": "CATCGGCA", "PBM E-score": 0.376}
{"sequence": "ATAGCGGG", "PBM E-score": 0.0172}
{"sequence": "AGCATTTC", "PBM E-score": -0.0674}
{"sequence": "TATGCCAA", "PBM E-score": -0.209}
{"sequence": "CTAGGCAG", "PBM E-score": -0.169}
{"sequence": "ACGCTCGA", "PBM E-score": -0.198}
{"sequence": "AAATCGGG", "PBM E-score": 0.317}
{"sequence": "GCTGGGAC", "PBM E-score": -0.117}
{"sequence": "ACGGATAC", "PBM E-score": 0.407}
{"sequence": "GACGGGTA", "PBM E-score": 0.267}
{"sequence": "ATGATTTC", "PBM E-score": 0.0687}
{"sequence": "CCCGGACG", "PBM E-score": 0.163}
{"sequence": "ACGCTCGG", "PBM E-score": 0.42}
{"sequence": "AACGACTA", "PBM E-score": -0.151}
{"sequence": "CACCTCGG", "PBM E-score": 0.393}
{"sequence": "TACGAAAA", "PBM E-score": -0.0536}
{"sequence": "GGCCCACC", "PBM E-score": 0.0688}
{"sequence": "GGGAACTA", "PBM E-score": 0.183}
{"sequence": "CGGGTAGC", "PBM E-score": 0.37}
{"sequence": "CCGAGCAC", "PBM E-score": 0.413}
{"sequence": "TCGAGCCA", "PBM E-score": -0.204}
{"sequence": "CCCGGACC", "PBM E-score": 0.26}
{"sequence": "ATCTCGCG", "PBM E-score": -0.0115}
{"sequence": "ATGTCGGA", "PBM E-score": 0.389}
{"sequence": "ATCGGATC", "PBM E-score": 0.43}
{"sequence": "TTCCGGAA", "PBM E-score": 0.46}
{"sequence": "GGTTTTAA", "PBM E-score": 0.126}
{"sequence": "ATCTATCA", "PBM E-score": -0.0983}
{"sequence": "ACTCCAGC", "PBM E-score": -0.253}
{"sequence": "ATGGTTTG", "PBM E-score": 0.117}
{"sequence": "CCGGATCC", "PBM E-score": 0.395}
{"sequence": "ATCTTCCC", "PBM E-score": 0.226}
{"sequence": "TCCGGAAA", "PBM E-score": 0.439}
{"sequence": "CATCCGCG", "PBM E-score": 0.285}
{"sequence": "CAGCCAAA", "PBM E-score": -0.0614}
{"sequence": "GACGGAGA", "PBM E-score": 0.187}
{"sequence": "TCGAGGAA", "PBM E-score": -0.13}
